Several values for one entry are separate records, joined by “and”; a condition that tells them apart may be missing. Equal values may be shown once. Out of some 5,500 compounds screened, about 2,000 (36%) were called active. Inconclusive results (about 18%) are left out. Rule as the data show it: active = normalized growth mostly below about 0.91 (no sharp cut-off); inconclusive = no clear call, values can overlap the other calls; inactive = mostly above about 0.92. This is one part of the list.
Test: chemical genetic growth profiling, strain panel (AID 1159580);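 also: tested at 20 µM; growth read once vehicle control cultures reached saturation at 30 °C; 1 = growth at the plate median or of vehicle wells; lower values mean less growth of the strain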
Details: S. cerevisiae deletion strains, growth OD

Measured: normalized growth

C=C1C(C2(C)C=CC(=O)C(C)(C)C2CC(=O)OC)CC[C@@]2(C)[C@H](c3ccoc3)OC(=O)C3OC132 (stereo not given in full)
inactive: locus YAL021C, strain ccr4, stronger effect = lower value 1.02 | locus YAL026C, strain drs2, stronger effect = lower value 0.97 | locus YAL030W, strain snc1, stronger effect = lower value 0.996 | locus YBL061C, strain skt5, stronger effect = lower value 0.988 | locus YBR009C, strain hhf1, stronger effect = lower value 1 | locus YBR021W, strain FUR4, stronger effect = lower value 1.03 | locus YBR023C, strain chs3, stronger effect = lower value 1 | locus YBR171W, strain sec66, stronger effect = lower value 0.954 | locus YBR229C, strain ROT2, stronger effect = lower value 0.957 | locus YBR231C, strain swc5, stronger effect = lower value 0.976 | locus YBR279W, strain paf1, stronger effect = lower value 0.999 | locus YCL011C, strain gbp2, stronger effect = lower value 1 | locus YCL016C, strain dcc1, stronger effect = lower value 1.03 | locus YCL029C, strain bik1, stronger effect = lower value 0.977 | locus YCL061C, strain MRC1, stronger effect = lower value 0.997 | locus YCL069W, strain vba3, stronger effect = lower value 0.986 | locus YCR088W, strain abp1, stronger effect = lower value 0.991 | locus YDL005C, strain med2, stronger effect = lower value 0.997 | locus YDL035C, strain GPR1, stronger effect = lower value 0.978 | locus YDL040C, strain nat1, stronger effect = lower value 0.992 | locus YDL074C, strain BRE1, stronger effect = lower value 0.969 | locus YDL101C, strain DUN1, stronger effect = lower value 0.987 | locus YDL185W, strain tfp1, stronger effect = lower value 0.956 | locus YDL192W, strain arf1, stronger effect = lower value 0.985 | locus YDR001C, strain nth1, stronger effect = lower value 0.992 | locus YDR069C, strain doa4, stronger effect = lower value 0.966 | locus YDR101C, strain arx1, stronger effect = lower value 0.97 | locus YDR137W, strain rgp1, stronger effect = lower value 0.976 | locus YDR159W, strain sac3, stronger effect = lower value 0.962 | locus YDR162C, strain NBP2, stronger effect = lower value 0.982 | locus YDR195W, strain ref2 0.976 | locus YDR297W, strain sur2, stronger effect = lower value 0.996 | locus YDR318W, strain mcm21, stronger effect = lower value 0.99 | locus YDR334W, strain swr1, stronger effect = lower value 0.966 | locus YDR335W, strain msn5, stronger effect = lower value 1 | locus YDR388W, stronger effect = lower value 0.977 | locus YDR392W, strain spt3, stronger effect = lower value 0.942 | locus YDR502C, strain sam2, stronger effect = lower value 0.979 | locus YEL003W, strain gim4, stronger effect = lower value 0.983 | locus YEL037C, strain rad23, stronger effect = lower value 0.989 | locus YEL061C, strain CIN8 (second series), stronger effect = lower value 0.982 | locus YEL061C, strain CIN8, stronger effect = lower value 0.995 | locus YER015W, strain faa2, stronger effect = lower value 0.996 | locus YER016W, strain bim1, stronger effect = lower value 0.989 | locus YER110C, stronger effect = lower value 0.981 | locus YER111C, strain swi4, stronger effect = lower value 0.972 | locus YER155C, strain BEM2 (second series), stronger effect = lower value 1.01 | locus YER155C, strain BEM2, stronger effect = lower value 0.995 | locus YER167W, strain BCK2, stronger effect = lower value 0.985 | locus YFR010W, strain ubp6, stronger effect = lower value 0.971 | locus YGL078C, strain dbp3, stronger effect = lower value 0.978 | locus YGL086W, strain mad1, stronger effect = lower value 1.01 | locus YGL167C, strain pmr1, stronger effect = lower value 0.989 | locus YGL173C, strain kem1, stronger effect = lower value 0.968 | locus YGL227W, strain vid30, stronger effect = lower value 0.999 | locus YGL240W, strain doc1, stronger effect = lower value 0.999 | locus YGL248W, strain PDE1, stronger effect = lower value 0.995 | locus YGR135W, strain pre9, stronger effect = lower value 1.02 | locus YGR229C, strain SMI1, stronger effect = lower value 0.998 | locus YGR252W, strain gcn5, stronger effect = lower value 0.984 | locus YHR013C, strain ard1, stronger effect = lower value 0.993 | locus YHR027C, strain rpn1, stronger effect = lower value 0.972 | locus YHR030C, strain SLT2, stronger effect = lower value 0.991 and 0.976 | locus YHR079C, strain IRE1 (second series), stronger effect = lower value 0.975 | locus YHR079C, strain IRE1, stronger effect = lower value 0.978 | locus YHR094C, strain hxt1, stronger effect = lower value 0.976 | locus YHR129C, strain ARP1, stronger effect = lower value 0.992 | locus YHR142W, strain chs7, stronger effect = lower value 1.02 | locus YHR200W, strain rpn10, stronger effect = lower value 0.968 | locus YIL066C, strain RNR3, stronger effect = lower value 0.974 | locus YIL073C, strain SPO22, stronger effect = lower value 0.994 | locus YIL125W, strain kgd1, stronger effect = lower value 0.978 | locus YIR030C, strain dcg1, stronger effect = lower value 0.977 | locus YJL092W, strain hpr5, stronger effect = lower value 0.973 | locus YJL095W, strain BCK1 (second series), stronger effect = lower value 0.979 | locus YJL095W, strain BCK1, stronger effect = lower value 1 and 0.987 | locus YJL115W, strain asf1, stronger effect = lower value 0.98 | locus YJL129C, strain trk1, stronger effect = lower value 0.961 | locus YJL134W, strain LCB3, stronger effect = lower value 0.983 | locus YJL154C, strain vps35, stronger effect = lower value 1.01 | locus YJL164C, strain tpk1, stronger effect = lower value 1.03 | locus YJL166W, strain qcr8, stronger effect = lower value 1 | locus YJL168C, strain set2, stronger effect = lower value 0.994 | locus YJL187C, strain SWE1 (second series), stronger effect = lower value 0.989 | locus YJR066W, strain TOR1, stronger effect = lower value 0.932 | locus YJR075W, strain HOC1, stronger effect = lower value 0.98 | locus YKL009W, strain mrt4, stronger effect = lower value 0.986 | locus YKL068W, stronger effect = lower value 0.989 | locus YKL085W, strain MDH1 (second series), stronger effect = lower value 1 | locus YKL085W, strain MDH1, stronger effect = lower value 1 | locus YKL160W, strain elf1, stronger effect = lower value 1.05 | locus YKR001C, strain vps1, stronger effect = lower value 0.992 | locus YKR026C, strain gcn3, stronger effect = lower value 0.981 | locus YKR091W, strain srl3, stronger effect = lower value 0.996 | locus YLL001W, strain dnm1, stronger effect = lower value 0.967 | locus YLL026W, stronger effect = lower value 0.984 | locus YLL041C, strain sdh2, stronger effect = lower value 0.975 | locus YLR027C, strain aat2, stronger effect = lower value 0.978 | locus YLR039C, strain RIC1, stronger effect = lower value 0.92 | locus YLR058C, strain SHM2, stronger effect = lower value 0.979 | locus YLR102C, strain apc9, stronger effect = lower value 0.983 | locus YLR113W, strain HOG1, stronger effect = lower value 0.991 | locus YLR221C, strain rsa3, stronger effect = lower value 0.978 | locus YLR258W, strain gsy2, stronger effect = lower value 1.02 | locus YLR262C, strain YPT6 (second series), stronger effect = lower value 0.983 | locus YLR262C, strain YPT6, stronger effect = lower value 0.933 | locus YLR268W, strain sec22, stronger effect = lower value 0.959 | locus YLR320W, strain mms22, stronger effect = lower value 1 | locus YLR342W, strain FKS1, stronger effect = lower value 0.993 | locus YLR357W, strain rsc2, stronger effect = lower value 0.978 | locus YLR370C, strain arc18, stronger effect = lower value 0.963 | locus YLR371W, strain rom2, stronger effect = lower value 0.972 | locus YLR384C, strain iki3, stronger effect = lower value 1 | locus YLR418C, strain cdc73, stronger effect = lower value 0.994 | locus YML016C, strain PPZ1, stronger effect = lower value 0.978 | locus YML032C, strain rad52, stronger effect = lower value 0.965 | locus YML120C, strain ndi1, stronger effect = lower value 1.02 | locus YML124C, strain tub3, stronger effect = lower value 0.988 | locus YMR058W, strain fet3, stronger effect = lower value 0.994 | locus YMR078C, strain ctf18, stronger effect = lower value 0.961 | locus YMR125W, strain sto1, stronger effect = lower value 0.992 | locus YMR129W, stronger effect = lower value 0.99 | locus YMR205C, strain PFK2, stronger effect = lower value 1 | locus YMR223W, strain ubp8, stronger effect = lower value 0.993 | locus YMR231W, strain pep5, stronger effect = lower value 0.973 | locus YMR263W, strain SAP30, stronger effect = lower value 0.972 | locus YMR307W, strain GAS1, stronger effect = lower value 1.16 | locus YNL067W, strain RPL9B, stronger effect = lower value 0.992 | locus YNL071W, strain lat1, stronger effect = lower value 0.999 | locus YNL153C, strain GIM3, stronger effect = lower value 0.982 | locus YNL183C, strain NPR1, stronger effect = lower value 0.968 | locus YNL209W, strain ssb2, stronger effect = lower value 1 | locus YNL233W, strain BNI4, stronger effect = lower value 1.02 | locus YNL248C, strain rpa49, stronger effect = lower value 0.938 | locus YNL250W, strain rad50, stronger effect = lower value 0.972 | locus YNL271C, strain bni1, stronger effect = lower value 0.976 | locus YNL298W, strain CLA4, stronger effect = lower value 0.976 | locus YNL307C, strain MCK1, stronger effect = lower value 0.982 | locus YNL322C, strain KRE1 (second series), stronger effect = lower value 0.992 | locus YNR049C, strain mso1, stronger effect = lower value 0.988 | locus YNR052C, strain pop2, stronger effect = lower value 0.984 | locus YOL012C, strain htz1 1.19 | locus YOL147C, strain pex11, stronger effect = lower value 0.979 | locus YOR001W, strain rrp6, stronger effect = lower value 0.936 | locus YOR061W, strain CKA2, stronger effect = lower value 0.956 | locus YOR069W, strain VPS5, stronger effect = lower value 0.994 | locus YOR070C, strain gyp1, stronger effect = lower value 0.993 | locus YOR080W, strain dia2, stronger effect = lower value 0.976 | locus YOR083W, strain WHI5, stronger effect = lower value 1.06 | locus YOR106W, strain vam3, stronger effect = lower value 1.06 | locus YOR136W, strain idh2, stronger effect = lower value 0.976 | locus YOR144C, strain elg1, stronger effect = lower value 0.98 | locus YOR184W, strain ser1, stronger effect = lower value 0.953 | locus YOR231W, strain MKK1, stronger effect = lower value 0.996 | locus YOR265W, strain rbl2, stronger effect = lower value 0.991 | locus YOR270C, strain vph1, stronger effect = lower value 0.87 | locus YOR290C, strain snf2, stronger effect = lower value 1.05 | locus YOR316C, strain cot1, stronger effect = lower value 0.981 | locus YPL051W, strain arl3, stronger effect = lower value 0.959 | locus YPL078C, strain atp4, stronger effect = lower value 1.05 | locus YPL106C, strain sse1, stronger effect = lower value 1.04 | locus YPL240C, strain hsp82, stronger effect = lower value 0.976 | locus YPL241C, strain CIN2, stronger effect = lower value 0.986 | locus YPL256C, strain CLN2, stronger effect = lower value 0.995 | locus YPR119W, strain clb2, stronger effect = lower value 0.98 | locus YPR141C, strain kar3, stronger effect = lower value 0.985 | locus YPR163C, strain tif3, stronger effect = lower value 0.983 | locus YPR167C, strain met16, stronger effect = lower value 0.983 | strain wtn01, stronger effect = lower value 0.956
active: locus YGL253W, strain hxk2, stronger effect = lower value 0.91

Reference: PubChem BioAssay AID1159580 (chemical genetic matrix, 2015)
